Screening data (PubChem)
S1P4 antagonist = S1P4 receptor antagonists, primary screen, cell-based | Sphingosine 1-phosphate receptor 4 (Homo sapiens), O95977 | S1P4-expressing cells, antagonist mode, reporter read-out | inhibition, % at 4.98 µM | hit rate 0.26% among 220,000 | AID 1510, 2009; in the data active means inhibition above about 29%;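 further: 0% = wells stimulated with agonist and 100% = vehicle wells without agonist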
PGE2 EP2 inh = human EP2 receptor antagonists, primary screen, TR-FRET cAMP, C6 glioma cells; Prostaglandin E2 receptor EP2 subtype (Homo sapiens), P43116; C6 glioma cells expressing human EP2; cells stimulated with saturating PGE2; inhibition, % at 25 µM; hit rate 0.52% among 260,000; AID 1422, 2008;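 active means percent inhibition above 40 after rounding to a whole number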;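 further: rat C6 glioma host cells with rolipram phosphodiesterase inhibitor present; the protocol text gives 20 µM as final concentration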
Target sequence (P43116 whole entry, looked up): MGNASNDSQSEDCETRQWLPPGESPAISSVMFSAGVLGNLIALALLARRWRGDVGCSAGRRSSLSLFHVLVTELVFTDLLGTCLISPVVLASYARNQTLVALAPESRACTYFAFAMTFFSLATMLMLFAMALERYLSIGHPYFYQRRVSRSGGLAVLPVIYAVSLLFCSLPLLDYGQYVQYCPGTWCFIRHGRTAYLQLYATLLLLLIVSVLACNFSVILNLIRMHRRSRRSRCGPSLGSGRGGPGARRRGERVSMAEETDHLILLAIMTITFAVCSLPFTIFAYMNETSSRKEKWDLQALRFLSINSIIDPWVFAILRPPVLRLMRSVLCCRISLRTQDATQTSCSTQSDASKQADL
S1P3 antagonist = S1P3 receptor antagonists, primary screen, cell-based; Sphingosine 1-phosphate receptor 3 (Homo sapiens), Q99500; CHO S1P3 NFAT-BLA reporter, FRET fluorescence, antagonist mode; inhibition, % at 4.98 µM; hit rate 0.27% among 170,000; AID 485, 2006;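 active means inhibition above the plate cutoff, the mean inhibition of test wells on that plate plus 3 SD, cut at about 28% in these data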;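 further: cells challenged with S1P at its EC80 of 0.8 µM; blue over green emission ratio from cleaved BLA substrate after 4 h stimulation; 0% = S1P-stimulated wells and 100% = unstimulated DMSO-only wells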
S1P4 ag = S1P4 receptor agonists, primary screen, cell-based; Sphingosine 1-phosphate receptor 4 (Homo sapiens), O95977; S1P4-expressing cell line, agonist reporter assay; activation, % at 4.98 µM; hit rate 0.35% among 220,000; in the data active means activation above about 11%;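 further: 0% = DMSO vehicle and 100% = reference agonist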
EP2 mod = EP2 receptor modulators, cAMP readout, primary screen, cell-based, HTRF cAMP, PGE2 stimulation; EP2-expressing cells, cAMP HTRF FRET, PGE2 co-stimulation; Prostaglandin E2 receptor EP2 subtype (Homo sapiens), P43116; induction, % at 25 µM; hit rate 0.83% among 260,000;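 active means compounds whose cAMP rise, as percent of the full-agonist control response, exceeds 60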;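 further: rat C6 glioma line stably carrying human EP2 under a CMV promoter; the protocol text gives 20 µM as final concentration; 100% = response of wells given 1 µM PGE2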
An asterisk follows results filed as active; . = no result given; ! = not confirmed by another sample. Rows were chosen to be rich in hits. Some 1.9% of all compounds tested hit in one or more screens of this group.

SMILES	S1P4 antagonist	PGE2 EP2 inh	S1P3 antagonist	S1P4 ag	EP2 mod
CCOC(=O)c1cc2sccc2n1Cc1ccccc1	-4	6	-1	2	63*
CCC(=O)Nc1cc(SCCO)cc([N+](=O)[O-])c1	8	7	.	-2	-2
CCc1ccc2c(c1)c1nnc(SCC(=O)N3CCCc4ccccc43)nc1n2C	.	2	.	.	36
COc1ccc(NC(=S)Nc2ccc3nsnc3c2)cc1	-3	42*	-2	1	-95
Cc1ccc(-n2c(SCC(=O)NC3CCCC3)nnc2-c2ccccn2)cc1C	.	5	.	.	15
ClC(Cl)(c1nnnn1-c1ccccc1)c1nnnn1-c1ccccc1	19	81*	-13	1	-42
O=S(=O)(O)c1cc(O)c2c(O)c(N=Nc3cccc4ccccc34)c(S(=O)(=O)O)cc2c1	.	57*	.	.	-14
CCn1nccc1C(=O)Nc1cc(Cl)ccc1Cl	-9	10	0	-1	4
CN1C(=O)SC(Nc2ccc(Cl)cc2)C1=O (centres undefined)	.	17	.	.	-38
COC(=O)[C@@H](NC(=O)O[C@@H]1C(=O)c2ccc(OC)cc2O[C@H]1c1cccc(C(F)(F)F)c1)C(C)C	9	.	-4	0	62*
Cc1sc2ncn(C(C)C(=O)OC(C)C)c(=O)c2c1-c1ccc(Cl)cc1 (centres undefined)	.	12	.	.	56
Cc1cc2cc3c(cc2nc1SCC(=O)Nc1cccc(F)c1)OCO3	.	17	.	.	66*
CCOc1ccc2[nH]c(=O)c(CN(Cc3ccco3)Cc3nnnn3C3CCCC3)cc2c1	.	14	.	.	64*
COc1ccc(OCc2nc(-c3ccccc3C)no2)cc1	.	6	.	.	-66
COc1ccc(OCc2nnc(SCc3ccc(Cl)cc3)n2C)cc1	.	14	.	.	-74
Cc1ccc2[nH]c3c(c2c1)CCC3=O	-8	42*	-3	-1	-15
CCn1c(COc2ccc(OC)cc2)nnc1SCC(=O)Nc1ccc(F)cc1	.	5	.	.	-19
Cc1cc2occ(CC(=O)Nc3nnc(CCN4CCCC4)s3)c2cc1C	.	10	.	.	-67
CC(=O)N1c2ccc(C(O)CN3CCN(c4ncccn4)CC3)cc2CC1C (centres undefined)	.	5	.	.	8
Cn1nnc(NC(=O)c2cccc(Cl)c2)n1	.	8	.	.	6
Clc1ccc(/C=C/c2nc(Cl)c(-c3ccc(Cl)cc3)c(Cl)n2)cc1	-5	43*!	3	1	18
CC(=O)C1=C(O)C(=O)N(CCNCCO)C1c1ccccc1F (centres undefined)	.	10	.	.	-21
CC(=O)c1cccc(S(=O)(=O)N(Cc2ccco2)Cc2cc3cc4c(cc3[nH]c2=O)OCCO4)c1	.	6	.	.	-68
CN(C)c1ncc(-c2nc3cnccn3c2NCc2ccc3c(c2)OCO3)cn1	.	.	.	.	-9
COc1ccc(NC(=O)CSc2nnc3n(CC(=O)N4CCCC4)c4ccccc4n23)cc1OC	.	17	.	.	0
SMILES	S1P4 antagonist	PGE2 EP2 inh	S1P3 antagonist	S1P4 ag	EP2 mod
Cc1nc(P(=O)(c2ccccc2)c2ccccc2)c(N2CCOCC2)o1	6	11	-11	2	15
O=C(CN1CCOCC1)Nc1sc2c(c1C(=O)c1ccc(Cl)cc1)CCC2	.	16	.	.	62*
COc1cc(C)cc2c(-c3c(O)cc(O)c4c3C[C@H](C)N[C@@H]4C)cc(-c3cc(-c4c(O)cc(O)c5c4C[C@H](C)N[C@@H]5C)c4cc(C)cc(OC)c4c3O)c(O)c12	.	41*	.	.	-12
c1ccc(N(c2ccccc2)c2nc(-n3ccnc3)nc(-n3ccnc3)n2)cc1	-23	67*	22	3	-46
CCc1ccc2nc(SCC(=O)N3c4ccccc4CC3C)c(C#N)cc2c1 (centres undefined)	.	9	.	.	64*
O=C(CSc1nnc(-c2ccco2)n1Cc1ccco1)Nc1ccc(F)cc1	.	4	.	.	31
CCOC(=O)c1cc2occc2n1CC(=O)N1CCCCC1C (centres undefined)	.	6	.	.	18
O=C(Nc1cccc(Br)c1)c1cc2cc(Cl)ccc2oc1=O	.	16	.	.	-19
Cn1c(C(=O)NCCC2=CCCCC2)cc2c(=O)n3ccccc3nc21	-19	12	31	3	63*
COc1ccccc1N1CCN(CC(O)c2ccc3c(c2)CCCN3C(C)=O)CC1 (centres undefined)	.	9	.	.	-4
Cc1ccc(NC(=O)c2cc(NC(=O)c3ccco3)ccc2N2CCOCC2)cc1	7	17	34	-1	8
O=C(COCc1nc2ccccc2c(=O)[nH]1)NC1CC2(CCCCC2)Oc2ccccc21 (centres undefined)	.	6	.	.	31
COC(=O)c1ccc(-c2ccco2)n1Cc1cc(C)ccc1C	-29	6	.	0	62*
COc1ccc(-c2nc3ccccc3n2Cc2ccc(C)cc2)cc1	10	9	.	0	62*
Cc1cccc(OCc2nnc(SCC(=O)Nc3ccc4c(c3)OCCO4)n2C)c1C	.	12	.	.	-93
Nc1ccc(N=Nc2c(S(=O)(=O)O)cc3ccccc3c2S(=O)(=O)O)cc1	.	41*	.	.	18
COc1ccc(OC[C@@H](N)C(C)C)cc1	.	.	.	.	-37
COc1cccc2c1C(=O)c1c(O)c3c(c(O)c1C2=O)C[C@@](O)(C(=O)CO)C[C@H]3O[C@H]1C[C@@H](N)[C@H](O)[C@@H](C)O1.[W]	.	40*	.	.	15
Cn1c(=O)c2c(ncn2CN2CCN(Cn3cnc4c3c(=O)n(C)c(=O)n4C)CC2)n(C)c1=O	.	46*	.	.	6
O=C1c2ccccc2-c2ccc(N(Cc3ccc(Br)cc3)Cc3ccc(Br)cc3)cc21	.	47*	.	.	18
O=C(O)[C@H]1CCCC[C@@H]1c1c2ccc(=O)c(O)c-2oc2c(O)c(O)ccc12	.	42*	.	.	-17
CCn1c(CSc2nc(C)cc(C)n2)nnc1SCC(=O)Nc1cc(Cl)ccc1OC	.	4	.	.	-9
Cc1ccc(OCCCN2C(=O)C(=O)c3cccc(C)c32)cc1	-13	24	.	2	63*
COc1cc(N=Nc2cccc(S(N)(=O)=O)c2)c2ccccc2c1N	-10	79*!	0	-1	-51
c1ccc(CN2CCC3(CC2)SSC2(CCN(Cc4ccccc4)CC2)SS3)cc1	.	45*	.	.	28
C(CCc1nnc2c(n1)CCCC2)Cc1nnc2c(n1)CCCC2	.	45*	.	.	10
CCCn1c(Cc2ccccc2)n[nH]c1=S	-4	19	.	1	38
Nc1nc(-c2cccc(NS(=O)(=O)c3ccccc3)c2)cs1	0	7	53*	-4	-48
COCCn1c(SCC#N)nnc1-c1ccc(OC)cc1	-19	123*	.	2	24
C/C(=N\NC(=O)c1ccc(C)cc1C)c1ccc2c(c1)Nc1ccccc1S2	-15	43*	-1	0	-75
